{
  "source": "PubChem BioAssay AID686979",
  "about": "(National Center for Advancing Translational Sciences (NCATS), 2013)",
  "note": "Among all 420,000 compounds or so, about 50,000 (12%) were called active. Not shown: some 26% with an inconclusive outcome. The full list was thinned out, with actives kept by preference. Unmarked numbers belong to inactive results. Calls follow the shape of the dose curve; as a rule, active = well fitted inhibition curve with a large enough effect; inconclusive = small, poorly fitted or top-dose-only effect; inactive = flat fitted curve, though single readings scatter. % is scaled to controls: 0 for no effect and ±100 for the full control effect; potency is read from the fitted curve at half-maximal effect.",
  "data": [
    {"experiment": "qHTS for Inhibitors of human tyrosyl-DNA phosphodiesterase 1 (TDP1): qHTS in cells in presence of CPT; also: nearly all actives have a fitted effect of over 55% in size", "conditions": "chicken DT40 Tdp1-/-;hTDP1 cells + 20 nM CPT, ATP luminescence, 48 h; series mostly up to 46.2 µM; activity change, negative = growth inhibition: at the top concentration", "procedure,_shortened": "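Chicken DT40 Tdp1-/- cells stably complemented with human TDP1 were seeded at 400 cells/well in medium containing 20 nM camptothecin, exposed to pin-transferred compounds, and grown at 37 °C for at least 48 hr. Viability was read as ATP luminescence.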", "units": {"activity change, negative = growth inhibition": "%"}, "values": [
      {"smiles": "COc1ccccc1C(=O)COC(=O)CNS(=O)(=O)c1ccc(NC(C)=O)cc1", "activity change, negative = growth inhibition": -12.6},
      {"smiles": "CCOc1ccc(C2CC(=O)c3c([nH]c(C(=O)OCc4ccccc4)c3C)C2)cc1", "note": "(stereo unspecified)", "Potency": "13 µM (active)"},
      {"smiles": "Cc1cc(C)n(-c2ccc(C(=O)O)cc2[N+](=O)[O-])n1", "Potency": "inactive"},
      {"smiles": "CCCc1cc(C(=O)Nc2ccc(Cl)cn2)cs1", "activity change, negative = growth inhibition": 0.0898},
      {"smiles": "O=C(/C=C/c1ccccc1)Oc1coc(CSc2ncccn2)cc1=O", "activity change, negative = growth inhibition": -1.71},
      {"smiles": "CCC(CC)c1nn2cc(-c3ccccc3)nc2s1", "activity change, negative = growth inhibition": -21.2},
      {"smiles": "CC(=O)Nc1ccc(S(=O)(=O)Nc2ccc(N3CCCCC3)cc2)cc1", "Potency": "4.61 µM (active)"},
      {"smiles": "Cc1nnc(Sc2nc3c(c(=O)[nH]c(=O)n3C)n2Cc2ccccc2)s1", "activity change, negative = growth inhibition": 0.541},
      {"smiles": "CCOC(=O)N1CCN(C(=S)Nc2ccc(C)cc2C)CC1", "activity change, negative = growth inhibition": -11.4},
      {"smiles": "Nc1nc2cc(Cl)ccc2n1N", "activity change, negative = growth inhibition": -16.6},
      {"smiles": "CC(=O)Nc1ccc(C(=O)CSc2nnc(Cc3ccccc3)o2)cc1", "activity change, negative = growth inhibition": -9.59},
      {"smiles": "CCOc1ccc(NS(=O)(=O)c2ccc(OCC(=O)NCCCOC)cc2)cc1", "activity change, negative = growth inhibition": -7.83},
      {"smiles": "CC(C)=CCN1CCN(Cc2cc3ccccc3[nH]2)CC1CCO", "note": "(stereo unspecified)", "activity change, negative = growth inhibition": -6.87},
      {"smiles": "CN(C)/C=C(\\C#N)C(=O)c1cccnc1Oc1ccc(F)cc1F", "activity change, negative = growth inhibition": -19.9},
      {"smiles": "Cc1cc(C)nc(SCc2cn3c(C)cc(C)nc3n2)n1", "activity change, negative = growth inhibition": 14.4},
      {"smiles": "O=Cc1c(Cl)cccc1Cl", "activity change, negative = growth inhibition": 11.4},
      {"smiles": "Cc1ccc(S(=O)(=O)N2C[C@]3(O)C[C@@H]4C(=O)N(c5ccccc5)C(=O)[C@@H]4C[C@]3(OC(=O)NC3CC3)C2)cc1", "activity change, negative = growth inhibition": -5.7},
      {"smiles": "Cc1ccc(NC(=O)CN(C)C(=O)Cn2nnc(-c3ccccc3)n2)cc1", "activity change, negative = growth inhibition": 12.9},
      {"smiles": "COC(=O)C1=CN(Cc2ccc(OC)cc2)C=C(C(=O)OC)C1c1ccc(O)c(OC)c1", "activity change, negative = growth inhibition": -10.8},
      {"smiles": "CCCN1C2CCCC1CC(NC(=O)c1cccc(OC)c1)C2", "note": "(stereo unspecified)", "activity change, negative = growth inhibition": -5.4},
      {"smiles": "Cc1cc2cc3c(N)[nH]nc3nc2cc1C", "activity change, negative = growth inhibition": 1.04},
      {"smiles": "CCOc1ccc(CN2CCNC(=O)C2CC(=O)NCCCC2CCCC2)cc1", "note": "(stereo unspecified)", "Potency": "16.4 µM (active)"},
      {"smiles": "CCNC(=O)Cn1nc(C)n2c(cc3c(OC)cccc32)c1=O", "activity change, negative = growth inhibition": 7.15},
      {"smiles": "O=C(CCS(=O)(=O)c1ccccc1Cl)Nc1ccc(S(=O)(=O)Nc2ncccn2)cc1", "activity change, negative = growth inhibition": -10.7},
      {"smiles": "COc1ccc(-c2csc(-c3cccs3)n2)cc1OC", "activity change, negative = growth inhibition": -22.2},
      {"smiles": "CC1(C(=O)NCc2ccccc2)CN(S(C)(=O)=O)CC(=O)N1CC(F)(F)F", "note": "(stereo unspecified)", "activity change, negative = growth inhibition": -1.16},
      {"smiles": "Cc1cc(C2=NNC(=Nc3ccc(S(=O)(=O)N4CCOCC4)cc3)SC2)c(C)n1CC1CCCO1", "note": "(stereo unspecified)", "Potency": "5.17 µM (active)"},
      {"smiles": "S=c1[nH]nc(-c2ccc(Cl)cc2)n1CC1CCCO1", "note": "(stereo unspecified)", "activity change, negative = growth inhibition": -28.6},
      {"smiles": "Cc1ccc(-c2c3c(=O)n(C)c(=O)n(C)c3cn2-c2ccccc2O)cc1", "activity change, negative = growth inhibition": -1.44},
      {"smiles": "CCC(C)NC(=O)c1ccc(N2CCC3(CC2)OCCO3)c([N+](=O)[O-])c1", "note": "(stereo unspecified)", "activity change, negative = growth inhibition": -25.4},
      {"smiles": "Cc1ccc(S(=O)(=O)N2CCOCC2)cc1C(=O)NC(=S)N(Cc1ccccc1)C(C)C", "activity change, negative = growth inhibition": 6.11},
      {"smiles": "Cc1cccc(C(=O)OCC(=O)Nc2sccc2C(N)=O)c1C", "activity change, negative = growth inhibition": 6.25},
      {"smiles": "Cc1cccc(OCC(=O)NC2CC(C)(C)NC(C)(C)C2)c1", "activity change, negative = growth inhibition": 8.74},
      {"smiles": "O=C(Nc1ccc(S(=O)(=O)N2CCOCC2)cc1)C1CCN(S(=O)(=O)c2ccc(Cl)cc2)CC1", "Potency": "16.4 µM (active)"},
      {"smiles": "O=c1oc(/C=C/c2ccccc2)nc2ccccc12", "activity change, negative = growth inhibition": -3.35},
      {"smiles": "CCOC(=O)c1cn(CC)c2cc(F)c(F)cc2c1=O", "activity change, negative = growth inhibition": 1.13},
      {"smiles": "O=C(NCc1ccc2c(c1)OCO2)c1c(-c2ccsc2)sc2ccccc12", "Potency": "14.6 µM (active)"},
      {"smiles": "CCCc1cc(=O)oc2c(C)c(OCC(=O)N3CCC(C(=O)O)CC3)ccc12", "Potency": "inactive"},
      {"smiles": "Cc1ccc(NC(=O)CN2CCc3ccccc3C2)cc1C", "activity change, negative = growth inhibition": -29.3},
      {"smiles": "CCC(=O)N1c2ccccc2NC2=C(C(=O)CCC2)C1c1ccco1", "note": "(stereo unspecified)", "activity change, negative = growth inhibition": 25.3},
      {"smiles": "CCCn1c2ccccc2c2cnn(CC(=O)NCC3CCN(Cc4ccc(C)cc4)CC3)c(=O)c21", "Potency": "20.6 µM (active)"},
      {"smiles": "O=C(Cc1ccc(S(=O)(=O)N2CCOCC2)s1)Nc1ccc(Br)c(C(F)(F)F)c1", "Potency": "14.6 µM (active)"},
      {"smiles": "CCCCCNC(=O)Cc1ccc(OC)cc1", "activity change, negative = growth inhibition": 3.59},
      {"smiles": "COC(=O)C(NS(=O)(=O)c1ccc(F)cc1)c1ccccc1", "note": "(stereo unspecified)", "activity change, negative = growth inhibition": -24.2},
      {"smiles": "COc1ccccc1C(C)NC(=O)Cc1ccsc1", "note": "(stereo unspecified)", "activity change, negative = growth inhibition": -5.69},
      {"smiles": "Cc1cc(C)nc(Nc2cc([N+](=O)[O-])ccc2C)n1", "activity change, negative = growth inhibition": 8.55},
      {"smiles": "Cc1cc(C)cc(NC(=O)C2CCN(c3nc(C)cc(C)n3)CC2)c1", "activity change, negative = growth inhibition": -9.07},
      {"smiles": "COc1ccccc1-c1cc(C(=O)N2CCCCC2)no1", "activity change, negative = growth inhibition": -28.7},
      {"smiles": "N/C(=N\\OC(=O)CCn1cccc(C(F)(F)F)c1=O)c1ccc(OC(F)(F)F)cc1", "activity change, negative = growth inhibition": -10.4},
      {"smiles": "CCc1nc2c(=O)[nH]cnc2o1", "activity change, negative = growth inhibition": -2.41},
      {"smiles": "CC1O[C@H](OC2C(COC3OC(CO)C(O)[C@H](O)C3O)OC(OC3CC[C@]4(C)C(CC[C@@]5(C)[C@@H]4C=C[C@]46OC[C@@]7(CCC(C)(C)C[C@H]74)C(O)C[C@@]56C)C3(C)C)C(O)C2O)C(O)C(O)C1O", "note": "(stereo partly specified)", "activity change, negative = growth inhibition": -3.08}
    ]}
  ]
}
